HepG2 viability – counter-screen for TGF-b inhibitors: cytotoxicity in HepG2 cells; 0.76% of 410,000 active; HepG2 CAGA-GFP viability, ATP luminescence, 18 h; Potency, µM (series often up to 46.1 µM), inactives show top-dose activity change, negative = cytotoxicity, usual class: cytotoxic; further: potency means the concentration at half of the fitted maximal effect
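HepG2 CAGA-GFP cells (1000/well, DMEM with 1% FBS) received compound, then TGF-beta at 500 pg/mL final, and were incubated 18 hours at 37 degrees C. Viability was read by CellTiter-Glo luminescence. Media-only wells were set as complete cell-killing and DMSO as no toxicity.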
ATXN2 expr inh – inhibitors of ATXN2 expression; HEK-293 ATXN2-luciferase reporter, luminescence, 24 h; Potency, µM (series often up to 57 µM), for inactives: at the highest dose activity change, negative = inhibition, most hits filed as inhibitors; 0.72% of 360,000 active; further: potency means the concentration at half of the fitted maximal effect; on the % scale 0 is the no-effect control and ±100 the full control effect; nearly all actives have a fitted effect of over 55% in size
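qHTS (up to 57 uM final) was run with 24 h compound exposure of reporter cells at 37 °C. Each well was multiplexed: SteadyGlo luminescence measured ATXN2-luciferase expression after a fluorogenic Gly-Phe-AFC viability readout (25 uM final).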
S2 tox – cell viability loss in ATXN counter-screen. Potency, µM (titrated, usually from 56.7 µM), hits mostly cytotoxic. 0.49% of 400,000 active. S2 cells (HEK-293 line with an ATXN2-luciferase reporter) viability, CellTiter-Fluor protease fluorescence, 24 h; further: potency means the concentration at half of the fitted maximal effect; nearly all actives have a fitted effect of over 40% in size
IDH1 R132H inh – inhibitors of human mutant IDH1 R132H. IDH1-R132H enzyme, NADPH consumption, diaphorase/resazurin fluorescence. Potency, µM (doses to about 76.6 µM), for the others: at the highest dose activity change, negative = inhibition, most hits filed as inhibitors. 0.093% of 390,000 active; further: potency means the concentration at half of the fitted maximal effect; on the % scale 0 is the no-effect control and ±100 the full control effect; nearly all actives have a fitted effect of over 65% in size
Target sequence (O75874 whole entry R132H, stated change not applied): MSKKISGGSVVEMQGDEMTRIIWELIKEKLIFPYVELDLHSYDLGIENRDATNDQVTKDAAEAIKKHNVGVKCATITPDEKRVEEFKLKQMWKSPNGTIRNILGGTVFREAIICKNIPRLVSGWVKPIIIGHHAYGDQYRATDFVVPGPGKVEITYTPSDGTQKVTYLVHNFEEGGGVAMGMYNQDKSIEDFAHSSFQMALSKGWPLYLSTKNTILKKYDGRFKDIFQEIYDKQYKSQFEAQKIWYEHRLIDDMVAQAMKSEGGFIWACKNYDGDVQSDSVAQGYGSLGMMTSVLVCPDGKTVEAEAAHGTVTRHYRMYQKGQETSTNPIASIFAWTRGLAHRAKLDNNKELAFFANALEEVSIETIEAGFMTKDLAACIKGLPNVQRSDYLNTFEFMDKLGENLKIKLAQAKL
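IDH1-R132H (0.5 ug/mL) preincubated 30 min with compound, then NADPH (0.016 mM) and alpha-KG (2 mM) added; 80 min at RT, pH 7.5. Remaining NADPH coupled via diaphorase/resazurin to fluorescence (540/590 nm); concentration-response curves normalized to no-enzyme control.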
LDHA inh – blocks human lactate dehydrogenase A | AID 1347041 | purified LDHA, NADH/diaphorase-resazurin fluorescence; active compounds read low | activity change, % (values are at about 110 or 230 µM) | 0.15% of 480,000 active | P00338; in the data active means activity change below about -30%; inconclusive means mostly about -25% to -30%;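 further: plate controls were DMSO wells for no effect and wells without enzyme for full effect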
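Resorufin fluorescence (ex540/em590), read at 0 and 20 min after diaphorase/resazurin addition, reports the NADH left after a 5 min room-temperature reaction of 2 nM human LDH5 with 0.06 mM NADH and 0.2 mM pyruvate.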
TGFb SMAD3 inh – TGF-b pathway inhibition. Potency, µM (highest dose often 46.1 µM), without a hit: at the highest dose activity, negative = inhibition, most hits filed as inhibitors. HepG2 CAGA-GFP TGF-b/SMAD3 reporter, GFP fluorescence, 18 h; TGF-beta stimulated, 500 pg/mL final. AID 588855. 1.2% of 410,000 active; further: potency means the concentration at half of the fitted maximal effect; on the % scale 0 is the no-effect control and ±100 the full control effect; nearly all actives have a fitted effect of over 65% in size
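GFP signal (ex488/em500-530) from TGF-beta-stimulated HEPG2 CAGA-GFP cells, 500 pg/mL final, 18 h at 37 degrees C in DMEM plus 1% FBS, normalized to unstimulated and DMSO-stimulated controls.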
Resorufin autofl – counter-screen for mutant IDH1 inhibitors: fluorescence interference; shares compounds with IDH1 R132H inh; Resorufin detection reagent fluorescence interference, cell-free; inhibition of signal, % at 51.2 µM; 750 tested, under 10 active; AID 623980;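 further: 0% = wells with normal resorufin and full inhibition = wells lacking resorufin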
WT IDH1 inh – selectivity of mutant IDH1 inhibitors: human wild-type IDH1; shares compounds with IDH1 R132H inh; WT IDH1 enzyme, NADPH diaphorase/resazurin fluorescence; Potency, µM (series often up to 115 µM), for inactives: top-dose activity change, negative = inhibition, most hits filed as inhibitors; 9% of 750 active; AID 623995;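 further: potency means the concentration at half of the fitted maximal effect; 0% = full WT IDH1 enzyme control and full inhibition = no enzyme wells; nearly all actives have a fitted effect of over 55% in size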
Target sequence (O75874 whole entry, looked up): as the sequence (O75874 whole entry R132H, stated change not applied) above, with H132R counted along it
mIDH1 confirm – confirmation of human mutant IDH1 inhibitors | shares compounds with IDH1 R132H inh | IDH1 R132H enzyme, NADPH diaphorase/resazurin fluorescence | Potency, µM (highest dose often 76.6 µM), for inactives: top-dose activity change, negative = inhibition, usual class: inhibitors | 83% of 750 active; further: potency means the concentration at half of the fitted maximal effect; nearly all actives have a fitted effect of over 50% in size
* marks the source's active call; other numbers are inactive results; i = inactive; u = inconclusive; x = no result given. Most compounds without a hit are left out; they make up all but 2.2% or so of the library. Unless noted, the call rests on the fitted dose curve; in most records, active means well fitted curve in the direction sought with a large enough effect; inconclusive means small, poorly fitted or top-dose-only effect, or another doubt; inactive means no such curve, though single readings can be large; an effect the other way counts as inactive or inconclusive.

SMILES | HepG2 viability | ATXN2 expr inh | S2 tox | IDH1 R132H inh | LDHA inh | TGFb SMAD3 inh | Resorufin autofl | WT IDH1 inh | mIDH1 confirm
NC(=O)CC(NC(=O)c1ccc(Br)cc1)c1ccc(N2CCN(c3ccccc3)CC2)c([N+](=O)[O-])c1 (configuration not stated) | -17% | -14% | i | -7% | -9 | u | x | x | x
Cc1nnc2ccc(-c3ccc(NS(=O)(=O)c4ccccc4[N+](=O)[O-])cc3)nn12 | -49% | x | i | -3% | -8 | 0% | x | x | x
COc1cccc(Cn2c(=O)n(-c3cccc(Cl)c3)c(=O)c3c4c(sc32)CN(C(C)=O)CC4)c1 | -35% | u | i | u | 4 | u | 0 | 14µM* | 14µM*
Cc1ccc(S(=O)(=O)O/N=C2\CCCc3ccccc32)cc1 | 5% | -4% | i | 9% | 19 | 6% | x | x | x
Cc1ccc(N(C(=O)C(F)(F)F)C(C(=O)NC2CCCCC2)c2cccs2)cc1 (configuration not stated) | -5% | -13% | i | u | -4 | 18% | 0 | -8% | 11µM*
COc1ccc(N2CCN(C(=O)COCC(=O)O)CC2)cc1 | -3% | 1% | i | 4% | 1 | 10% | x | x | x
COc1nn(C)c2nc(C)c(CCC(=O)NC(C)C)c(C)c12 | x | x | x | x | 6 | x | x | x | x
COc1cc(C2c3c(-c4ccc(C)cc4)n[nH]c3C(=O)N2c2ccc(F)cc2)ccc1O (configuration not stated) | -51% | u | u | u | -9 | 11µM* | -2 | -6% | 25µM*
COc1ccc(NC(=O)c2nc(SC)ncc2Cl)cc1 | -18% | -6% | i | -2% | -8 | 4% | x | x | x
CCc1cccc(C)c1Nc1c(-c2ccc(F)cc2)nc2sccn12 | -35% | x | x | 40µM* | -5 | u | 3 | 7% | 14µM*
CCCCC(=O)NC(=S)Nc1cccc(Cl)c1N1CCCCC1 | -20% | 3% | i | -1% | 3 | u | x | x | x
CCCOC(=O)CSC1=C(C#N)C(c2ccccc2OCC)C(C#N)C(=O)N1 (configuration not stated) | -21% | 6% | i | u | -19 | 1% | -3 | 70% | 45µM*
C=CCN1c2ccc(Br)cc2C(=O)CS1(=O)=O | -12% | 2% | i | -14% | 0 | u | x | x | x
CCc1cc2c(=O)n(Cc3ccco3)c(SCC(=O)N3CCCc4ccccc43)nc2s1 | -16% | -12% | u | u | -10 | -7% | 3 | -2% | u
O=C(C[C@H]1C/C=C\CC[C@@H](Cc2ccc(F)cc2)C(=O)OC[C@H]2CCCN2C1=O)N[C@H](CO)Cc1ccccc1 | -2% | -9% | i | 0% | 1 | -25% | x | x | x
CCC(c1nnnn1C1CCCCC1)N(Cc1ccco1)Cc1cc2ccc(OC)cc2[nH]c1=O (configuration not stated) | 6% | u | u | u | 1 | u | -5 | 4% | u
CC(=O)c1ccc(NC(=O)c2sc3nc(N4CCOCC4)c4c(c3c2N)CCCC4)cc1 | 5% | x | i | u | 4 | -7% | -4 | -5% | 6.3µM*
COc1cc(/C=C2/C(=O)CNC2=O)ccc1O | 9% | 7% | i | 1% | 1 | 2% | x | x | x
CC(C)C[C@@H](CN1CCC[C@@H]1CN1C(=O)C(=O)NC[C@@H]1Cc1ccccc1)N1C[C@H](Cc2ccccc2)N(CC2CCCCCC2)C(=O)C1=O | 2% | 8% | u | 40µM* | 0 | u | 2 | 6% | 20µM*
CN1C2CCC1/C(=C\c1ccc(F)cc1)C(=O)/C2=C/c1ccc(F)cc1 | -56% | -21% | i | 2% | -5 | -8% | x | x | x
COc1ccc(N(C(=O)Cc2cccs2)C(C(=O)NC2CCCCC2)c2cccn2C)cc1 (configuration not stated) | -23% | 3% | i | u | -5 | -14% | -3 | 15% | 40µM*
CC(=O)N(C)c1ccc(OCC(O)Cn2c(C)nc3ccccc32)cc1 (configuration not stated) | -2% | x | i | 0% | -4 | -4% | x | x | x
COc1nc2ccccc2nc1N1CCN(Cc2ccc3c(c2)OCO3)CC1 | 4% | -36% | i | 8% | -1 | -4% | x | x | x
O=C(c1ccco1)N1CCN(C(=S)Nc2ccccc2C(F)(F)F)CC1 | 0% | -15% | i | -4% | 5 | 17% | x | x | x
COc1ccc(C(C)(C)C)cc1NC(=O)C1=CC=CN2CCS(=O)(=O)N=C12 | 2% | 7% | i | 9% | -7 | 2% | x | x | x
Cc1ccc(CNC(=O)c2ccc(CSCc3c(F)cccc3Cl)o2)cc1 | -26% | 15% | i | 40µM* | -2 | 16µM* | 4 | -1% | 0%
C=CCOc1ccccc1CN(CCc1ccccc1)C(=O)c1cccc(S(C)(=O)=O)c1 | -4% | -14% | i | -4% | -6 | -14% | x | x | x
COc1cccc(C(C(=O)NC2CCCCC2)N(C(=O)Cc2cccs2)c2ccc(-n3cnnn3)c(OC)c2)c1 (configuration not stated) | 0% | 10% | i | u | -9 | u | 1 | -4% | 8.9µM*
CCCOc1ccc(C2c3c(-c4ccccc4O)n[nH]c3C(=O)N2Cc2ccncc2)cc1OCC (configuration not stated) | 3% | -9% | u | u | -2 | 16% | -5 | u | 45µM*
CC(C)(C)OC(=O)NCCCCCc1cn(CC(=O)NCCCCCCCCCCC(=O)N2CCN(C(=O)OC(C)(C)C)CC2)nn1 | -12% | 13% | i | -4% | -2 | -5% | x | x | x
